Compound activity deposited in PubChem by several laboratories.
BoNT-A LC inh2 = blocks Botulinum neurotoxin A light chain protease. multiplex microsphere protease substrate cleavage, flow cytometry. inhibition, % at 10 µM. 0.17% of 360,000 active. AID 588499
GDH-TPI counter = counter-screen for M. tuberculosis FBA inhibitors: GDH-TPI coupled enzymes; GDH-TPI coupled enzyme counterscreen, NADH absorbance; inhibition, % at 4.8 µM; 1.2% of 360,000 active; in the data active = inhibition above about 30%
Anthrax LF prot = blocks Bacillus anthracis lethal factor protease; P15917; multiplex microsphere protease cleavage assay, LF; inhibition, % at 10 µM; 0.12% of 360,000 active
Target sequence (P15917 whole entry, looked up): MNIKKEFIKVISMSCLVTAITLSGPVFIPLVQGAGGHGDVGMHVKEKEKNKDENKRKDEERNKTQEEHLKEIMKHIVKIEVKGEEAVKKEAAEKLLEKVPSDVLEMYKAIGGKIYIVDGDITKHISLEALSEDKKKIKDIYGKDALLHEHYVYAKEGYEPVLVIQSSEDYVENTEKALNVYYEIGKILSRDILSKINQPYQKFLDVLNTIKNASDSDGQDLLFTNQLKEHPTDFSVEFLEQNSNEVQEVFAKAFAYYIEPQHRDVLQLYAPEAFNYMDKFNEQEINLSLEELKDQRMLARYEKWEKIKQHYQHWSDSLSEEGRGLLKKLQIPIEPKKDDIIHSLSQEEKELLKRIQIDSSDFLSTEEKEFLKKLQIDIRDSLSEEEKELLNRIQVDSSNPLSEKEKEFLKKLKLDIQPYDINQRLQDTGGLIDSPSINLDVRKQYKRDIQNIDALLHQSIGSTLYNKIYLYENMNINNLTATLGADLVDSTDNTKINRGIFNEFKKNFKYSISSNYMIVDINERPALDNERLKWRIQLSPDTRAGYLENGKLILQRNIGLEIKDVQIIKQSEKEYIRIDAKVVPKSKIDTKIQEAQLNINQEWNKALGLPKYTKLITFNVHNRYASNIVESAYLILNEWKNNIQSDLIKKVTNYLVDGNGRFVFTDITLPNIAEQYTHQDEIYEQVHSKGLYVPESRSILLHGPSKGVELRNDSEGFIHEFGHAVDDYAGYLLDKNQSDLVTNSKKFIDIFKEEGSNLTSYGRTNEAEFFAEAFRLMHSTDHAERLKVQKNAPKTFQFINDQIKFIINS
Bead autofluor = flagged as autofluorescent in microsphere protease counterscreen; compound autofluorescence counterscreen, microsphere flow cytometry; active compounds read high; fluorescence intensity (no concentration beside the values); 3.1% of 360,000 active; AID 624483; in the data active = fluorescence intensity above about 16000; inconclusive = no clear call, values can overlap the other calls
Mtb FBA inh = inhibits M. tuberculosis FBA enzyme | purified M. tuberculosis FBA, fluorescence read-out | P9WQA3 | 2.3% of 360,000 active | inhibition, % at 1 µM; in the data active = inhibition above about 27%
BoNT F protease = BoNT F light chain protease inhibition. inhibition, % at 10 µM. Multiplex microsphere protease cleavage assay, flow cytometry. AID 588497. 0.22% of 360,000 active; in the data active = inhibition above about 35%, passing the limit was not always enough; inconclusive = no clear call, values can overlap the other calls
Large screens that a line does not name were inactive. An excerpt weighted towards active compounds, which were near 6.6% of everything screened. Rule as the data show it, unless noted: active = inhibition above about 30%; inconclusive = no clear call, values can overlap the other calls; inactive = below that.

Cc1ccc([C@H]2C[C@@H](O)[C@H](n3cc(C4CC4)nn3)CN2C(=O)c2cccs2)cc1	none
CCC(=O)Nc1ccc(C(=O)CSc2nnc(-c3ccc(O)cc3)n2CC2CCCO2)cc1 (stereo not drawn)	Bead autofluor 23574
Cc1ccc(OCCCCn2ccnc2)c(Cl)c1	Bead autofluor 19999
Cc1nc(NC(=O)/C=C/c2ccc(F)cc2)sc1C(=O)N(C)C	GDH-TPI counter 33.9
CN(C)C(CNC(=O)c1cc(S(=O)(=O)N(C)c2ccc(F)cc2)ccc1Cl)c1cccs1 (stereo not drawn)	none
CCN(CC)C(=O)c1nc(-c2cccc3ccccc23)no1	none
COc1ccc(NC(=S)Nc2cccc(C(C)=O)c2)cc1OC	BoNT F protease 36
CCNc1nc(NCC)nc(Nn2cnnc2)n1	Bead autofluor 20282
O=C(NCC1CCCO1)c1onc(CSc2ccccc2)c1C(=O)O (stereo not drawn)	none
COc1ccc(-n2cnnc2SCC(=O)N(C)C2CCS(=O)(=O)C2)cc1 (stereo not drawn)	Bead autofluor 23013
O=C(NC1CCCC1)c1cc2nc(-c3ccccc3)cc(-c3ccccc3)n2n1	none
COc1ccc(/C=N/N2CCN(Cc3ccc(C)cc3)CC2)cc1Br	BoNT F protease 43
Cc1cc(Nc2ccc(F)cc2)nc(N)n1	Bead autofluor 23182
COc1ccc(-c2cc(-c3ccccc3)[n+](C)c(-c3ccccc3)c2)cc1	Mtb FBA inh 35
C=CS(=O)(=O)c1c2cc(OC)ccc2nc2ccc(OC)cc12	Mtb FBA inh 38
CCc1ccccc1OCC(=O)Nc1cc(S(=O)(=O)N2CCOCC2)ccc1N1CCCCC1	none
O=C(Nc1cccc(Cl)c1)Nc1nccs1	BoNT-A LC inh2 inconclusive, Bead autofluor 16192
Cc1cccc(NS(=O)(=O)c2cccc(C(=O)Nc3cccc(C(=O)O)c3)c2)c1	BoNT F protease inconclusive
CCOc1ccc2ccccc2c1C(=O)N1CCN(c2ccccc2)CC1	Bead autofluor 21404
O=C(O)CNC(=O)c1ccccc1NC(=O)c1ccco1	Bead autofluor 22742
O=c1c2ccccc2nc(/C=C/c2ccc3c(c2)OCO3)n1CCCO	none
COc1cc(/C=N/NC(=O)c2cccc(C(=O)N/N=C/c3ccc(O)c(OC)c3)n2)ccc1O	GDH-TPI counter 44
Cc1cc(=O)oc2cc(Nc3ccccc3)ccc12	none
CC(C)N(Cc1cc2ccccc2[nH]c1=O)C(=O)c1cccnc1	none
O=c1[nH]c2cc3ccccc3cc2nc1-c1nnnn1Cc1ccccc1	none (no result: GDH-TPI counter, Mtb FBA inh)
O=S(=O)(c1ccc(F)cc1)c1nc(-c2ccco2)oc1NCCCn1ccnc1	none
OCCC1CN(CC2CC2)CCN1Cc1ccc(F)c(F)c1 (stereo not drawn)	none
COc1cccc(N2C(=O)CC(N3CCC(C(N)=O)(N4CCCCC4)CC3)C2=O)c1 (stereo not drawn)	Bead autofluor 26152
CCC(NC(=O)OCc1ccccc1)C(=O)Oc1ccc2ccc(=O)oc2c1 (stereo not drawn)	Mtb FBA inh active
CCOC(=O)C1CCN(CC(=O)c2ccc(O)c(C)c2O)CC1	GDH-TPI counter 32
O=C(N/N=C/c1ccc2c(c1)OCO2)/C(=C/c1ccc2c(c1)OCO2)NC(=O)c1ccccc1	GDH-TPI counter 55 (no result: BoNT-A LC inh2, Anthrax LF prot, Bead autofluor, BoNT F protease)
Cc1nnc(NC(=O)C2CCCN2S(=O)(=O)c2ccc(Cl)cc2)s1 (stereo not drawn)	none
COC(=O)Nc1sccc1C(=O)Nc1sccc1C(=O)OC	none
Sc1oc(-c2ccccc2)cc1C=Nc1ccccc1	Bead autofluor 24473
COC(=O)C1=C(C)Nc2nnnn2C1c1ccccc1Cl (stereo not drawn)	BoNT F protease inconclusive
CO/N=C(/C)CCS(=O)(=O)c1ccccc1	none
COc1ccc(/C=N\n2nnc3ccccc32)cc1	GDH-TPI counter 50.6
COc1cccc(C(=O)Nc2ccc(S(=O)(=O)N3CCN(C)CC3)cc2)c1	none
C=CCNC(=S)NNC(=O)c1ccc(=O)n(Cc2ccccc2)c1	none
CCCN(CC(=O)Nc1cc(Cl)ccc1Cl)C(=O)CN1C(=O)C2CCCCC2C1=O (stereo not drawn)	none
CCc1cc(C(=O)NNC(=S)Nc2cccc(C)c2)cs1	Bead autofluor 21356
C=CCn1cc(C(=O)N2CCN(C)CC2)c(=O)c2cc(S(=O)(=O)N(CC)CC)ccc21	none
Cc1ccc(CS(=O)(=O)CCC(=O)NCCc2ccccc2)cc1	none
CCN1C=C(C(=O)c2ccccc2)C(=O)CC1	none
CC(=O)c1cccc(NC(=S)NC(=O)CC(C)(C)C)c1	Bead autofluor 25347
COC(=O)c1ccccc1NC(=O)CNCCc1ccc(OC)c(OC)c1	none
COc1ccc(/C=N/NC(=S)NC2CCS(=O)(=O)C2)cc1OC (stereo not drawn)	GDH-TPI counter 41
COc1ccc([C@@H]2C[C@H]3CN(Cc4ccccc4OC)C(=O)[C@]34CCCN24)cc1C	Bead autofluor 19989
O=C(NN=Cc1ccc2c(c1)OCO2)C1CC1	none
COC(=O)C1=C(C)Nc2nnnn2C1c1cccs1 (stereo not drawn)	Bead autofluor 19852
CCc1nc(N)c(C#N)c(-c2ccco2)c1C	none
O=C(O)CC(CC(=O)Nc1nncs1)c1ccccc1 (stereo not drawn)	none
Cc1ccc(SCc2[nH]nc3c2C(c2ccc(C)o2)C(C#N)=C(N)O3)cc1 (stereo not drawn)	Bead autofluor 19530
CCc1ccc2[nH]c(=O)c(C(c3nnnn3Cc3ccc(OC)cc3)N3CCOCC3)cc2c1 (stereo not drawn)	Bead autofluor 16212
COc1cccc(C(=O)N2CCN(Cc3ccccc3Br)CC2)c1	BoNT F protease inconclusive
CCNc1nc(Oc2ccc(F)cc2)cc(C(F)(F)F)n1	none
O=S(=O)(Cc1ccccc1)N1CCCCC1	none
CCNNC(=O)C(O)(Cc1ccccc1)Cc1ccccc1	none
N#C/C(=C\c1ccc[nH]1)S(=O)(=O)c1ccccc1	Bead autofluor 16572
S=c1ncc2[nH]c(=S)[nH]c2[nH]1	GDH-TPI counter 36
Cc1ccc(NC(=O)C(=O)C2C(=O)Nc3ccccc32)cc1 (stereo not drawn)	none
